KB-3-1 tox: kills parental KB-3-1 adenocarcinoma cells; KB-3-1 viability, CellTiter-Glo ATP luminescence, 72 h; hit rate 1.4% among 400,000; Potency, µM (top dose mostly 46.1 µM), hits mostly cytotoxic; AID 1347075; further: on the % scale 0 is the no-effect control and ±100 the full control effect; nearly all actives have a fitted effect of over 60% in size
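Cytotoxicity in the drug-sensitive parental line KB-3-1 was scored as loss of CellTiter-Glo luminescence following 72 h incubation with compound. Values come from curve fitting of normalized concentration-response data.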
SW480 rerep: inducers of DNA re-replication in SW480 colon cancer cells | AID 624297 | Potency, µM (titrated, usually from 46.1 µM), without a hit: top-dose re-replication activation, hits mostly activators | SW480 DNA re-replication, Hoechst DNA content imaging, 48 h | hit rate 1.8% among 340,000; further: % of control where 0% means no effect; nearly all actives have a fitted effect of over 55% in size
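Image-based DNA-content assay: after two days of treatment, nuclei were labelled with the DNA dye Hoechst and imaged, and hits were compounds raising the count of nuclei showing high fluorescence intensity.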
MCF10A rereplic: induces DNA re-replication in MCF 10a normal breast cells; Potency, µM (highest dose often 46.1 µM), for the others: at the highest dose activity, positive = re-replication, actives largely listed as activators; AID 624296; hit rate 2.9% among 350,000; MCF 10A DNA re-replication, Hoechst nuclear intensity, 48 h; further: % of control where 0% means no effect; nearly all actives have a fitted effect of over 50% in size
KB-V1 cytotox: kills drug-selected multidrug resistant KB-V1 cells; KB-V1 MDR cells viability, CellTiter-Glo, 72 h; hit rate 3.4% among 400,000; Potency, µM (highest dose often 46.1 µM), most hits filed as cytotoxic; further: on the % scale 0 is the no-effect control and ±100 the full control effect; nearly all actives have a fitted effect of over 60% in size
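Potencies derive from concentration-effect curves fitted to normalized luminescence (CellTiter-Glo) of KB-V1 cells treated for 72 h at 37 degrees C in phenol-red-free DMEM containing 10% FBS.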
ELG1 repair inh: inhibitors of ELG1-dependent DNA repair in HEK293T cells; HEK293T ELG1-luciferase reporter, luminescence, 16 h; DNA damage induced by 5-fluorouridine; Potency, µM (highest dose often 46.1 µM), for inactives: at the top dose activity change, negative = inhibition, hits mostly inhibitors; hit rate 2.3% among 330,000; AID 504467; further: on the % scale 0 is the no-effect control and ±100 the full control effect; nearly all actives have a fitted effect of over 55% in size
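Step one: seed 2,000 cells per well. Step two: pin-transfer compound or DMSO alongside 5-fluorouridine. Step three: incubate 16 hr, 37 °C, 5% CO2. Step four: add ONE-Glo, wait 30 min, read luminescence.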
Numbers without * were called inactive; [ ] = another dose, or the depositor's remark. A selection: hits, their analogues and other compounds. The true share with any hit is near 8.1%. The call rests on the fitted dose curve; in most records, active means well fitted curve in the direction sought with a large enough effect; inconclusive means small, poorly fitted or top-dose-only effect, or another doubt; inactive means no such curve, though single readings can be large; an effect the other way counts as inactive or inconclusive. Potency means the concentration at half of the fitted maximal effect.

What do the screens show for `CN1CCN(c2cccc(Nc3nn4c(=O)c5ccc(F)cc5nc4s3)c2)CC1`?
KB-3-1 tox: inactive; KB-V1 cytotox: inactive

How did C[C@H](NC(=O)c1ccccc1)C(=O)OCC(=O)Nc1ccc(Cl)cn1 do in these assays?
KB-3-1 tox: inactive; KB-V1 cytotox: inactive

How did CCOc1ccc(-c2cc(C(=O)NCc3ccc(OCC)c(OC)c3)[nH]n2)cc1 do in these assays?
KB-3-1 tox: inconclusive; KB-V1 cytotox: inactive

How did CCOC(=O)c1sc(NC(=O)CSc2nnc(Cc3ccccc3)o2)c(C#N)c1C do in these assays?
KB-3-1 tox: inactive; SW480 rerep: -11%; MCF10A rereplic: 9%; KB-V1 cytotox: inconclusive; ELG1 repair inh: -5%

Results for O=C(NCc1ccccc1F)c1cccc(S(=O)(=O)N2CCCCC2)c1 ?
KB-3-1 tox: inactive; SW480 rerep: 15%; MCF10A rereplic: 2%; KB-V1 cytotox: 4.1µM*; ELG1 repair inh: -29%

What do the screens show for `COc1ccc2ccccc2c1-c1sc(Nc2ccccc2)n[n+]1-c1ccc(F)cc1`?
KB-3-1 tox: inactive; SW480 rerep: inconclusive; MCF10A rereplic: 5%; KB-V1 cytotox: inactive; ELG1 repair inh: -17%

Results for Cc1cc(-c2nnc3n2CCCCC3)c(C)n1-c1ccccc1 ?
KB-3-1 tox: inconclusive; SW480 rerep: -2%; MCF10A rereplic: 27%; KB-V1 cytotox: 21µM*; ELG1 repair inh: inconclusive

What do the screens show for `N#Cc1cccc(NC(=O)CSc2ccc3c4c(cccc24)C(=O)c2ccccc2-3)c1`?
KB-3-1 tox: inconclusive; SW480 rerep: inconclusive; MCF10A rereplic: 7.3µM*; KB-V1 cytotox: 21µM*; ELG1 repair inh: -6%

Results for COc1ccc(-c2nn(-c3ccccc3)cc2C(=O)Nc2nccs2)cc1 ?
KB-3-1 tox: inconclusive; SW480 rerep: -5%; MCF10A rereplic: 8%; KB-V1 cytotox: inconclusive; ELG1 repair inh: 6.5µM*

Results for CC(C)(C)c1nc2ccccc2c2nnc(SCC(=O)Nc3nc4ccccc4s3)n12 ?
KB-3-1 tox: inactive; SW480 rerep: 0%; MCF10A rereplic: 9%; KB-V1 cytotox: inconclusive; ELG1 repair inh: 2%

How did CCOc1ncccc1C(=O)Nc1ccc(OC)c(S(=O)(=O)N2CCCCC2)c1 do in these assays?
KB-3-1 tox: inactive; SW480 rerep: -3%; MCF10A rereplic: 7%; KB-V1 cytotox: inconclusive; ELG1 repair inh: inconclusive

What do the screens show for `COc1ccc(-c2nc(CSCC(=O)NC3CCCc4ccccc43)c(C)o2)cc1` (stereo not given)?
KB-3-1 tox: inactive; SW480 rerep: 15%; MCF10A rereplic: 16µM*; KB-V1 cytotox: inconclusive; ELG1 repair inh: inconclusive

What do the screens show for `COc1ccc2[nH]c3c(=O)n(Cc4ccc(C(=O)N5CCC(C(N)=O)CC5)cc4)c(=S)[nH]c3c2c1`?
KB-3-1 tox: inactive; SW480 rerep: 75%; MCF10A rereplic: inconclusive; KB-V1 cytotox: inactive; ELG1 repair inh: 8.2µM*

Results for COc1cc(C(=O)NCCNc2nc3c(C)cccc3cc2C#N)cc(OC)c1OC ?
KB-3-1 tox: inactive; KB-V1 cytotox: inconclusive

How did COc1cccc(Nc2nc(-c3cccs3)nc3ccccc23)c1 do in these assays?
KB-3-1 tox: inactive; SW480 rerep: inconclusive; MCF10A rereplic: inconclusive; KB-V1 cytotox: inconclusive; ELG1 repair inh: 23µM*

Results for O=C(NC(=S)N1CCOCC1)c1ccc([N+](=O)[O-])cc1 ?
KB-3-1 tox: inactive; SW480 rerep: 0.65µM*; MCF10A rereplic: -98%; KB-V1 cytotox: inactive; ELG1 repair inh: inconclusive

Results for Cc1c(C(=O)OCC(=O)NCCN2C(=O)CSC2=O)cccc1[N+](=O)[O-] ?
KB-3-1 tox: inactive; SW480 rerep: -25%; MCF10A rereplic: -1%; KB-V1 cytotox: inconclusive; ELG1 repair inh: 14%

What do the screens show for `Cc1nc(SCC(=O)N2CCCc3ccccc32)c2oc3ccccc3c2n1`?
KB-3-1 tox: inactive; SW480 rerep: 16µM*; MCF10A rereplic: inconclusive; KB-V1 cytotox: 21µM*; ELG1 repair inh: 11%

How did Cc1c2ccncc2cc2c1[nH]c1ccccc12 do in these assays?
KB-3-1 tox: inconclusive; SW480 rerep: 23µM*; MCF10A rereplic: 16µM*; KB-V1 cytotox: inconclusive

Results for Cc1sc2nc(CN3CCCC3)nc(N3CCN(S(=O)(=O)c4ccccc4)CC3)c2c1C ?
KB-3-1 tox: inactive; SW480 rerep: -3%; MCF10A rereplic: 5%; KB-V1 cytotox: inactive; ELG1 repair inh: -5%

Results for COc1ccc(NC(C)C(=O)N/N=C/c2ccc([N+](=O)[O-])s2)cc1 (stereo not given) ?
KB-3-1 tox: inactive; SW480 rerep: inconclusive; MCF10A rereplic: 11%; KB-V1 cytotox: inconclusive; ELG1 repair inh: 18µM*

How did CN1CCN(C(=O)c2ccc3c(c2)NC(=O)/C(=C/c2ccccc2)S3)CC1 do in these assays?
KB-3-1 tox: inconclusive; SW480 rerep: inconclusive; MCF10A rereplic: inconclusive; KB-V1 cytotox: inactive; ELG1 repair inh: -11%

Results for COCCCNC(=O)C(C#N)c1nc2ccccc2nc1N1CCN(Cc2ccccc2)CC1 (stereo not given) ?
KB-3-1 tox: inactive; SW480 rerep: 5%; MCF10A rereplic: inconclusive; KB-V1 cytotox: inactive; ELG1 repair inh: -11%

How did COCCn1c(N)c(C#N)c2nc3ccccc3nc21 do in these assays?
KB-3-1 tox: inactive; SW480 rerep: inconclusive; MCF10A rereplic: inconclusive; KB-V1 cytotox: inactive; ELG1 repair inh: -3%

What do the screens show for `CN(C)S(=O)(=O)c1cccc(NC(=S)N/N=C/c2ccc(O)c(O)c2O)c1`?
KB-3-1 tox: inactive; SW480 rerep: 1%; MCF10A rereplic: -3%; KB-V1 cytotox: inactive; ELG1 repair inh: 16µM*

How did O=C(CN(C1CCCCC1)S(=O)(=O)c1ccc(F)cc1)NCC1CCCO1 (stereo not given) do in these assays?
KB-3-1 tox: 4.6µM*; SW480 rerep: 1.2µM*; MCF10A rereplic: inconclusive; KB-V1 cytotox: inconclusive

How did O=S(=O)(O)NC1CCCCC1 do in these assays?
SW480 rerep: -3%; MCF10A rereplic: 1%

How did O=C(CCCO)NNc1c2ccccc2nc2ccccc12 do in these assays?
KB-3-1 tox: inactive; SW480 rerep: inconclusive; MCF10A rereplic: -5%; KB-V1 cytotox: inactive; ELG1 repair inh: -3%

Results for Cc1ccc(N(CC(=O)Nc2ccc3c(c2)OCCO3)S(=O)(=O)c2c(C)noc2C)cc1 ?
KB-3-1 tox: inactive; SW480 rerep: -1%; MCF10A rereplic: -3%[9.22 µM]; KB-V1 cytotox: inconclusive; ELG1 repair inh: 16µM*

Bioassay records: PubChem, National Center for Advancing Translational Sciences (NCATS)
